# Source: PubChem BioAssay (NCI)
# This is part of a sample that, as a whole, favours compounds with a hit. Of some 83,000 tested, about 20% had one in any assay.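 Assay: single dose, 48 h. Readout: percent growth (0 = no net growth; negative = cell death). Active: <10.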 A number with no mark means an inactive call. Calls of active or inactive are those of the source.
# Tests used:
# Test in all cases: NCI-60 one-dose screen, 48 h (100 = growth as untreated, 0 = no growth, -100 = all killed)
# Conditions in all cases: 10 µM
# SK-MEL-2 melanoma = test system: SK-MEL-2 melanoma
# EKVX NSCLC = test system: EKVX NSCLC
# SN12C renal = test system: SN12C renal
# UO-31 renal = test system: UO-31 renal
# ACHN renal = test system: ACHN renal
# CAKI-1 renal = test system: CAKI-1 renal
# A498 renal = test system: A498 renal
# CCRF-CEM leukemia = test system: CCRF-CEM leukemia
# MOLT-4 leukemia = test system: MOLT-4 leukemia
# TK-10 renal = test system: TK-10 renal
SMILES,growth (SK-MEL-2 melanoma),growth (EKVX NSCLC),growth (SN12C renal),growth (UO-31 renal),growth (ACHN renal),growth (CAKI-1 renal),growth (A498 renal),growth (CCRF-CEM leukemia),growth (MOLT-4 leukemia),growth (TK-10 renal)
CN1C(=O)N(C)C2SC(N/N=C/c3ccccc3)=NC21 (stereo unspecified),73.3%,90.7%,81.5%,65.4%,96.3%,72.5%,81.7%,78.4%,54.9%,–
COc1ccccc1[C@H]1C(C(=O)c2ccc(Cl)cc2)C2(N[C@@H]1c1ccccc1)C(=O)Nc1ccccc12 (stereo partly specified),-85.9% (active),3.23% (active),-89% (active),1.13% (active),-3.58% (active),4.17% (active),-19.2% (active),4.07% (active),-17.7% (active),–
COc1ccc(N(C)c2cc(C#N)nc3ccccc23)cc1/C=C/C(=O)NO,-80% (active),-54.6% (active),-51.4% (active),-55.3% (active),-22.2% (active),–,16.2%,9.09% (active),-3.71% (active),–
Cn1c(O)c(N=Nc2nc(-c3cc4ccccc4oc3=O)cs2)c2cc(Br)ccc21,31.8%,65.4%,73.8%,77.9%,35.4%,75.7%,16.5%,97.7%,104%,–
CN1CCN(Cc2ccc(C(=O)Nc3cccc(Nc4ccc5c(O)cccc5n4)c3)cc2C(F)(F)F)CC1,-75.9% (active),-45.6% (active),1.56% (active),-20.2% (active),-23.4% (active),-38.3% (active),-33.2% (active),5.12% (active),-2.84% (active),–
CN1CCc2c(sc3ncnc(N/N=C/c4cn(-c5ccccc5)nc4-c4ccc(Cl)cc4)c23)C1,36.3%,19.8%,24.9%,15.4%,21.7%,–,94.1%,11.4%,18.2%,49.9%
CN1C/C(=C\c2ccc(O)cc2O)c2[o+]c3cc(O)ccc3cc2C1,46.5%,78%,39.9%,63.6%,71.9%,70.1%,117%,41.1%,37.8%,–
CNC(=O)c1cccc(N2CCc3c2ccc(NC(=O)Nc2ccc(N4CCN(C)CC4)c(C(F)(F)F)c2)c3F)c1,-53.2% (active),-87% (active),-91.5% (active),-100% (active),-100% (active),-81.5% (active),39.3%,-42.1% (active),–,–
Cc1cc(C)nc(NS(=O)(=O)c2ccc(N/C(N)=N/c3nccc(-c4ccccc4)n3)cc2)n1,89.5%,43%,73.6%,34.7%,61.7%,–,71.2%,67.7%,38.8%,76.4%
O=C(Nc1cccc(-c2cn(-c3ccc4oc(=O)ccc4c3)nn2)c1)Nc1cc(C(F)(F)F)cc(C(F)(F)F)c1,29.6%,13.5%,24.6%,30.9%,12.5%,36.2%,19.6%,27.1%,11.7%,–
O=S(=O)(c1ccc(Cl)cc1)c1nc(-c2ccccc2)oc1S(=O)(=O)c1ccc(Cl)cc1,96.7%,92.1%,89.5%,64.4%,91.9%,85.8%,122%,-28.1% (active),–,–
C/C(=N\N=C\c1ccc(Cl)c([N+](=O)[O-])c1)c1ccc2c(c1)Nc1ccccc1S2,69.4%,48%,37.2%,76.9%,45.6%,60.3%,91.8%,56.4%,40.3%,–
CN1CCc2c(sc3ncnc(N/N=C/c4ccc5ccccc5c4)c23)C1,103%,90.4%,72.4%,–,67.2%,78.2%,106%,40.6%,63.6%,110%
O=C1Nc2cc(Cl)ccc2/C1=C/c1cccc(OCc2ccc(Br)cc2F)c1,-20% (active),10.5%,17.6%,–,30.8%,26.9%,60%,-15.9% (active),0.0252% (active),77.9%
CN1CCc2c(sc3ncnc(N/N=C/c4cn(-c5ccccc5)nc4-c4ccc(Br)cc4)c23)C1,58.3%,20.5%,13.9%,–,65.6%,84.1%,94.8%,15.7%,2.95% (active),92.3%
O=C(c1ccc(O)cc1)C1[C@H](c2ccc(Br)cc2)[C@@H](c2ccccc2)NC12C(=O)Nc1ccc(Br)cc12 (stereo partly specified),-21.1% (active),6.1% (active),-83.5% (active),–,2.27% (active),3.36% (active),10.9%,19.7%,12.4%,-5.38% (active)
Cc1ccc(-c2cc(-c3cc4ccccc4nc3Cl)[nH]c(=O)n2)cc1,41%,27.4%,0.368% (active),–,38.6%,24.8%,57.3%,-30.1% (active),-21.6% (active),26.3%
O=C(Cn1cc(CSc2nnc3oc4ccccc4n23)nn1)Nc1cccc(Cl)c1,55.6%,57.6%,76.5%,–,66.7%,59.8%,106%,50.6%,–,79.3%
COc1cccc(C(N)=Nc2ccc(OCCCCCCn3cncn3)cc2)c1,27.3%,42%,30.2%,–,45%,39.1%,113%,10.4%,–,64.3%
CS(=O)(=O)Nc1ccc(-c2ccc3c(c2)ncn3-c2ccc(NC(=O)Nc3ccc(Br)cc3)cc2)cc1,-52.1% (active),-0.46% (active),14.2%,–,4.12% (active),2.14% (active),-17% (active),-14.9% (active),-18.4% (active),25.7%
Cc1cccc2cc(-c3cc(-c4ccccc4)nc(=O)[nH]3)c(Cl)nc12,102%,84.6%,84%,–,91.8%,87.2%,94.5%,8.46% (active),61.3%,110%
CN1CCN(c2ccc(C(=O)/C=C/c3cc(Br)ccc3F)cc2)CC1,107%,55.7%,38.2%,–,63.7%,50%,107%,-11.4% (active),24%,88.6%
Cc1ccc(-c2cc(-c3cc4ccccc4nc3Cl)[nH]c(=S)n2)cc1,11.8%,50%,63.8%,–,46.5%,61.5%,79.5%,33.2%,17.5%,107%
O=C1c2ccccc2C(=O)c2c1c(C(=O)c1ccc(Cl)cc1)n1c2ccc2c3ccccc3ccc21,107%,97.1%,103%,–,82.1%,92.5%,144%,102%,107%,108%
O=C1Nc2ccc(Cl)cc2/C1=C/c1cccc(OCc2ccccc2)c1,28.4%,19.4%,36.1%,–,24.3%,34.6%,84.2%,-21.5% (active),-20.6% (active),77.2%
O=c1[nH]n(C(=S)N/N=C/c2ccc(F)cc2)c(=O)c2ccccc12,82.7%,88.2%,71.2%,–,82.5%,82%,105%,12.8%,10.7%,102%
Cc1ccc(C(=O)Nc2ccc(-n3c(C)nc4c(cnn4-c4ccccc4)c3=O)cc2)cc1,78.3%,30.5%,73.3%,–,61.8%,72.4%,87.3%,46.3%,34.3%,82.3%
O=C(NO)c1ccc(CNC(=O)[C@H]2Cc3c([nH]c4ccccc34)[C@H](c3ccc(Cl)cc3)N2)cc1,-21.5% (active),25%,15.1%,–,28.6%,29%,-6.62% (active),17.4%,5.97% (active),4.19% (active)
O=C1Nc2cc(Cl)ccc2/C1=C/c1cccc(OCc2ccccc2)c1,-31.8% (active),11.3%,-26.7% (active),–,9.76% (active),9.35% (active),49.9%,0.155% (active),5.59% (active),33.6%
